Experimental data published in PubChem BioAssay (NCI).
This is part of a sample that, as a whole, favours compounds with a hit. Of some 79,000 tested, about 15% had one in any assay. Rule as the data show it: active = growth inhibition above about 70%; inactive = the rest.

Key:
[1] = NCI Yeast Anticancer Drug Screen. Data for the rad50 strain (AID 155);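 also: 0% = growth of vehicle-only cultures of the same strain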; conditions: S. cerevisiae rad50 strain growth inhibition; at 50.0 µM; hits give high values
Procedure, shortened: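 Genetically altered yeast (DNA repair pathway); compound treatment; growth inhibition vs vehicle ctrl.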

[2] = NCI Yeast Anticancer Drug Screen. Data for the mec2-1 strain (AID 157); conditions: S. cerevisiae mec2-1 strain, at 50.0 µM, hits give high values
Procedure, shortened: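 mec2-1 yeast strain, carrying an alteration in DNA damage repair or cell cycle control, was exposed to compounds; growth inhibition was measured relative to vehicle-treated controls.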

[3] = NCI Yeast Anticancer Drug Screen. Data for the sgs1 mgt1 strain (AID 161);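 also: 0% = growth of cultures given vehicle only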; conditions: S. cerevisiae sgs1 mgt1 strain, at 50.0 µM, hits give high values
Procedure, shortened: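 Compounds are added to genetically altered yeast, and growth is compared with cultures given vehicle alone to give percent inhibition.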

[4] = NCI Yeast Anticancer Drug Screen. Data for the cln2 rad14 strain (AID 165);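 also: 0% = growth equal to vehicle treated cultures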; conditions: S. cerevisiae cln2 rad14 strain, at 50.0 µM, hits give high values
Procedure, shortened: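 Yeast carrying cln2 and rad14 alterations (cell cycle control and DNA damage repair) were exposed to compounds. Growth inhibition was measured against vehicle-treated controls.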

[5] = NCI Yeast Anticancer Drug Screen. Data for the bub3 strain (AID 167); conditions: S. cerevisiae bub3 mutant strain, at 50.0 µM, hits give high values
Procedure, shortened: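 Yeast carrying a defined mutation is treated with each compound, and growth is compared with that of vehicle-exposed cells to give inhibition.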

[6] = NCI Yeast Anticancer Drug Screen. Data for the mlh1 rad18 strain (AID 175); conditions: S. cerevisiae mlh1 rad18 strain growth inhibition; at 50.0 µM; hits give high values
Procedure, shortened: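 Growth inhibition of the yeast strain was measured after compound exposure and expressed relative to vehicle-treated controls. The strain carries defined defects in DNA damage repair.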

Measured: growth inhibition

COc1ccc(OCCO)cc1
inactive: [1] -10.4% | [2] -17.8% | [3] -6.85% | [4] -27.1% | [5] -22.1% | [6] -0.15%

Clc1ccc(-n2ncc3c2-c2ccccc2CCC3)cc1
inactive: [1] 31.4% | [2] -6.5% | [3] 3.5% | [4] 4.85% | [5] 48.2% | [6] 34.3%

CCSc1ccc2c3c(cccc13)C(=O)N(CCc1ccccn1)C2=O
inactive: [1] -0.6% | [2] -14.1% | [3] 11.8% | [4] 2.25% | [5] 6.2% | [6] 2.8%

CCCOC(=O)C1(C)CCC(=O)O1 (stereo not given)
inactive: [1] 3.7% | [2] 6.1% | [3] 23.4% | [4] -19.9% | [5] -13.2% | [6] -8.85%

NC(CSS(=O)(=O)CC(N)C(=O)O)C(=O)O (stereo not given)
inactive: [1] -5.85% | [2] 3.45% | [3] 6.15% | [4] -20.7% | [5] 6.4% | [6] -7.05%

CC(=O)Oc1ccc(/C=N\N(C)CN(C)/N=C/c2ccc(OC(C)=O)cc2)cc1
inactive: [1] 14% | [2] -9.65% | [3] 31.6% | [4] 18.4% | [5] 1.65% | [6] 17.7%

O=c1[nH]nc(S(=O)(=O)N2CCCC2)c(=O)[nH]1
inactive: [1] -10.9% | [2] -9% | [3] -10.7% | [4] -2.85% | [5] -4.15% | [6] -13.2%

O=C(O)C1CC(O)c2ccccc2C1c1ccccc1 (stereo not given)
inactive: [1] -2.65% | [2] -1.15% | [3] -11.4% | [4] 22.6% | [5] 5.1% | [6] -17.3%

COc1ccc(-c2c(C(=O)O)cc(O)c3c(OC)c(OC)c(OC)cc23)cc1OC
inactive: [1] -2.8% | [2] 4% | [3] -17.6% | [4] -9.2% | [5] 2.7% | [6] 32.5%

O=C(NCCCCCCNC(=O)Nc1cccc2ccccc12)Nc1cccc2ccccc12
inactive: [1] -13.9% | [2] -14.4% | [3] 7.05% | [4] -7.75% | [5] -2.3% | [6] -13.6%

COc1cc([N+](=O)[O-])cc(C=O)c1O
inactive: [1] 6.8% | [2] 28.4% | [3] 0.7% | [4] -67.5% | [5] -38.8% | [6] 11.7%

COc1cc2c(cc1OC)CN1CCc3ccccc3CC1C2 (stereo not given)
inactive: [1] 15.3% | [2] -73.3% | [3] -16.8% | [4] -5.1% | [5] -33.5% | [6] -33.7%

CCOC(=O)C(SC(Cl)(S(=O)(=O)c1ccccc1)S(=O)(=O)c1ccccc1)C(=O)OCC
inactive: [1] 2.1% | [2] 10.1% | [3] -4.75% | [4] -8.75% | [5] -13% | [6] -14.6%

c1ccc2c(c1)CCCN2c1nc(N2CCCC2)nc(N2CCOCC2)n1
inactive: [1] -11.6% | [2] -21.8% | [3] 4.4% | [4] 7.25% | [5] 5.45% | [6] -8.25%

CN1NC(c2ccc(Cl)cc2)=C(C#N)C(=O)CC1c1ccccc1 (stereo not given)
inactive: [1] 2.1% | [2] -7.95% | [3] -5.05% | [4] 10.5% | [5] -20.4% | [6] 2.35%

NCCCn1[nH]c(=O)c2cccnc2c1=O
inactive: [1] -62.9% | [2] -19% | [3] -19% | [4] -74% | [5] -3.8% | [6] -16.3%

Cc1c(-c2coc(-c3ccc(Cl)cc3)n2)c(=O)n(-c2ccccc2)n1C
inactive: [1] -7.85% | [2] -43.2% | [3] -22.1% | [4] -9.9% | [5] 7.4% | [6] -6.6%

CC(=O)Nc1ccc(S(=O)(=O)Oc2noc3ccccc23)cc1
inactive: [1] 9.8% | [2] 3.45% | [3] 16.2% | [4] 11.1% | [5] 18.1% | [6] 23.1%

NCCN.O=C([O-])CN1CCOCC1.[OH-].[Pt+4]
inactive: [1] 8.9% | [2] -5.25% | [3] -29.9% | [4] -17.9% | [5] -13.7% | [6] -19.9%

CC1(C)OC12C=CC1C2C2CCC1C21OC1(C)C (stereo not given)
inactive: [1] 8% | [2] 8.7% | [3] -2.85% | [4] 20.1% | [5] -7.3% | [6] -14.6%
